Assay [1] in a line: compound effects on lung adenocarcinoma cell viability – A549, calcein-AM fluorescence, 48 h, basal, profiling panel (AID 1162). Note: test concentration not given here. Conditions: higher = more signal.
Assay [2] in a line: compound effects on differentiated 3T3-L1 adipocyte viability – cell-based, 3T3-L1 adipocytes, calcein-AM fluorescence, 48 h, basal, profiling panel (AID 1163). Note: test concentration not given here. Conditions: 3T3-L1 adipocytes viability, higher = more signal.
The nature of assay [3]: compound effects on hepatocellular carcinoma cell viability – HepG2, calcein-AM fluorescence, 48 h, basal, profiling panel (AID 1164). Note: test concentration not given here. As to conditions: higher = more signal.
Assay [4] can be described thus: compound effects on multiple myeloma cell viability – MM1S, calcein-AM fluorescence, 48 h, basal, profiling panel (AID 1165). Note: test concentration not given here. Conditions: higher = more signal.
Assay [5] can be described thus: calcein-AM signal in unstimulated myeloma cells – cell-based, calcein-AM fluorescence, 48 h, PK04 Diversity Set, profiling panel (AID 1166).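 Note: cells grown under basal conditions without added stimulus; test concentration not given here.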 Conditions: RPMI8226 myeloma viability, higher = more signal.
Assay [6] is described as follows: JC-1 mitochondrial signal, unstimulated HepG2 cells – cell-based, JC-1 fluorescence, 24 h, 100 nL compound, profiling panel (AID 1167). Note: test concentration not given here. As to conditions: HepG2 mitochondrial potential, higher = more signal.
The nature of assay [7]: JC-1 mitochondrial signal, unstimulated adipocytes – cell-based, JC-1 fluorescence, 3T3-L1 adipocytes, 24 h, 100 nL compound, profiling panel (AID 1168). Note: test concentration not given here. As to conditions: JC-1 mitochondrial fluorescence, higher = more signal, called active from +8 up or from −8 down.
A short description of assay [8]: JC-1 mitochondrial signal, unstimulated myeloma cells – cell-based, JC-1 fluorescence, RPMI8226, 24 h, 100 nL compound, profiling panel (AID 1169). Note: test concentration not given here. Conditions: JC-1 mitochondrial potential fluorescence, higher = more signal.
Assay [9] can be described thus: JC-1 mitochondrial signal, unstimulated MM1S myeloma – cell-based, JC-1 fluorescence, 24 h, 100 nL compound, profiling panel (AID 1170). Note: test concentration not given here. As to conditions: MM1S mitochondrial potential, higher = more signal.
The nature of assay [10]: resazurin metabolic signal in A549 cells – cell-based, resazurin fluorescence, 24 h, PK04 Diversity Set, profiling panel (AID 1171). Note: test concentration not given here. Conditions: A549 viability, higher = more signal, called active from +8 up or from −8 down.
Assay [11] can be described thus: resazurin metabolic signal in HepG2 cells – cell-based, resazurin fluorescence, 24 h, PK04 Diversity Set, profiling panel (AID 1172). Note: test concentration not given here. Conditions: HepG2 viability, higher = more signal. On the technique in general: Alamar Blue is a resazurin reagent that responds to reducing activity.
Assay [12] is described as follows: budding yeast growth changes without added modifier – OD600, strain BY4716, 24 h, basal condition, primary screen (AID 1173). As to conditions: S. cerevisiae BY4716 growth, OD600, 24 h; higher = more signal, called active from +8 up or from −8 down.
Assay [13] can be described thus: viability profiling in MM1S myeloma cells – cell-based, resazurin fluorescence, basal, 24 h, PK04 Diversity Set, profiling panel (AID 1174). Note: test concentration not given here. As to conditions: higher = more signal, called active from +8 up or from −8 down.
The target of assay [14] is Dihydroorotate dehydrogenase (quinone), mitochondrial (Plasmodium falciparum (isolate 3D7)) (UniProt Q08210). Kind of assay: inhibition of P. falciparum DHODH – biochemical, C-terminal His tag, absorbance 600 nm, primary screen (AID 1175).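 Note: recombinant parasite enzyme with a five histidine tag at its C terminus; test concentration not given here.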 Conditions: PfDHODH enzyme, DCIP absorbance 600 nm; higher = more signal, called active from +8 up or from −8 down.
Assay [15] in a line: inhibition of PAO1 biofilm formation – strain PAO1, LB-PBS medium, absorbance 600 nm, primary screen (AID 1176). Note: test concentration not given here. Conditions: P. aeruginosa PAO1 growth/biofilm, A600, 12 h; higher = more signal.
Assay [16] in a line: growth modulation of vineyard yeast isolate – strain RM11-1a, OD600, basal, 24 h, primary screen (AID 1177).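 Note: cultures grown under basal conditions with no added stressor; test concentration not given here.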 Conditions: S. cerevisiae RM11-1a growth, OD600, 24 h; higher = more signal, called active from +8 up or from −8 down.
Assay [17] in a line: growth of efflux-deficient E. coli DRC39 – strain DRC39, OD650, 24 h, E. coli filamentation inducers, primary screen (AID 1178).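 Note: growth measured as culture turbidity by optical density at 650 nm; test concentration not given here.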 As to conditions: E. coli DRC39 acrAB, higher = more signal, called active from +8 up or from −8 down.
A short description of assay [18]: growth of efflux-deficient E. coli DRC39 – strain DRC39, OD650, 48 h, E. coli filamentation inducers, primary screen (AID 1179).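 Note: screen aims at cell division blockers that make cells filament.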 As to conditions: E. coli DRC39 delta-acrAB growth, higher = more signal, called active from +8 up or from −8 down.
Assay [19] in a line: viability profiling in RPMI8226 myeloma cells – cell-based, resazurin fluorescence, basal, 24 h, PK04 Diversity Set, profiling panel (AID 1180).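 Note: RPMI8826 multiple myeloma cell line at 5000 cells per well; test concentration not given here.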 Conditions: higher = more signal.
Assay [20] concerns the target E3 ubiquitin-protein ligase XIAP (Homo sapiens) (UniProt P98170). Kind of assay: small molecules binding XIAP protein – biophysical, small-molecule microarray, fluorescence 635 nm, primary screen (AID 1181).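 Note: score merges 667 nm emission and signal to noise over triplicate slides.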 As to conditions: higher = more signal.

Our source for the z-score and composite z-score values is PubChem BioAssay.

Activity calls are given as the source filed them. Unless noted, the rule behind the calls is not given here.

E3 ubiquitin-protein ligase XIAP (Homo sapiens), sequence (P98170 whole entry, looked up): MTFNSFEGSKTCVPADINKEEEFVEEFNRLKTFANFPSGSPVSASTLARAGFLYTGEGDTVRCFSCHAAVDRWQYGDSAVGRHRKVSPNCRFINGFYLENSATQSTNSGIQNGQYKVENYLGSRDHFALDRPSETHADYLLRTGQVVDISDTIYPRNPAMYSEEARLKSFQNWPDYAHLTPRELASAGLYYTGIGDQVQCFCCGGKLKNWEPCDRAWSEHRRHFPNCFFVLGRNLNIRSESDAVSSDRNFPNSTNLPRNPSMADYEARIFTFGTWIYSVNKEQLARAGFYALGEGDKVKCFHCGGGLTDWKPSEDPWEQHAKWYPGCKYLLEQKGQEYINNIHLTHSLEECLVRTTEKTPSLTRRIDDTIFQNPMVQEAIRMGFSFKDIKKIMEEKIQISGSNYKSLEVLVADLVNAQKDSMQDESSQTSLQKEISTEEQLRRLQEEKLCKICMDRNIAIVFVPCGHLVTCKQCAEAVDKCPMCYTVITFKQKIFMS
Dihydroorotate dehydrogenase (quinone), mitochondrial (Plasmodium falciparum (isolate 3D7)), sequence (Q08210 whole entry, looked up): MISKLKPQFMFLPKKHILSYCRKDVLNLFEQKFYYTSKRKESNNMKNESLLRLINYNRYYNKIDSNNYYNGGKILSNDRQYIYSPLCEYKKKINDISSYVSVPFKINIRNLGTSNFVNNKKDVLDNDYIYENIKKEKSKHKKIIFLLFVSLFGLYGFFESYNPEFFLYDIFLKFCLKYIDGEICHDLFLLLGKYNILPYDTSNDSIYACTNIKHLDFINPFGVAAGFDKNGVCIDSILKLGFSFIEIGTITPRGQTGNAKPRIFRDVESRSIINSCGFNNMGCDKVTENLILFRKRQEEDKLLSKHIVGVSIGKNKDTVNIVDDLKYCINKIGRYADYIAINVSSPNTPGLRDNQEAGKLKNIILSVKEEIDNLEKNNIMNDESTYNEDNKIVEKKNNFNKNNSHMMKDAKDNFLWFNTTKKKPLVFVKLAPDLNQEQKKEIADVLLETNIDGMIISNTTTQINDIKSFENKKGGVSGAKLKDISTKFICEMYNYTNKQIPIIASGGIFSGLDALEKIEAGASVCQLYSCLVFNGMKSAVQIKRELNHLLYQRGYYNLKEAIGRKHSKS

Take `CCCCC(O)C1C=CC2C(=O)NC(=O)C2N1Nc1ccccn1` (stereo not given): the z-score in assay [1] was -0.795; in assay [2], -0.291; in assay [3] it was 1.18; in assay [4] it was 0.106; in [5], 0.0087; in assay [6], -1.68. Moreover, the z-score in [7] is -0.285 (inactive); in [8] it was 0.617; in [9], -0.00704; in assay [10], -0.751 (inactive); in assay [11], -1.32; in [12], 0.932 (inactive). Moreover, the z-score in assay [13] is -1.09 (inactive); in [15] it was 0.695 (inactive); in assay [16], 0.369 (inactive); in [17], -0.576 (inactive); in assay [18], -0.529 (inactive); in assay [19], -1.07. The composite z-score in assay [14] was 0.487 (inactive); in [20], 0.117.
For the molecule `CN(C)CCCC[C@@H]1NC(=O)[C@@H]2C[C@H](C(=O)NCCCCCCNC(=O)CS)[C@H](c3cccc(OCCO)c3)N2C1=O`, the z-score in assay [1] is -0.335; in assay [2], -0.668; in assay [3], 1.27; in assay [4], 0.843; in assay [5], 0.405; in assay [6] it was 1.6. The z-score in assay [7] is 0.252 (inactive); in [8] it was -0.666; in assay [9], -0.871; in assay [10] it was -0.643 (inactive); in assay [11], -0.725; in [12] it was -0.103 (inactive). Moreover, the z-score was -0.196 (inactive) in assay [13]; 0.268 (inactive) in assay [15]; -0.491 (inactive) in assay [16]; 0.303 (inactive) in [17]; 0.94 (inactive) in assay [18]; 0.117 in assay [19]. In addition, the composite z-score in [14] is -0.264 (inactive); in assay [20], -0.0052.
On to `CN(C)CCCCNC(=O)[C@H]1C[C@H]2C(=O)N[C@@H](Cc3ccccc3)C(=O)N2[C@H]1c1cccc(OCCO)c1`, for which the z-score in assay [1] is -0.411; in assay [2], -0.0901; in [3], 0.219; in assay [4] it was 0.642; in assay [5], 0.826; in assay [6] it was 0.17. The z-score is -0.259 (inactive) in [7]; 0.264 in assay [8]; -0.396 in [9]; 1.12 (inactive) in assay [10]; 1.36 in assay [11]; -0.456 (inactive) in assay [12]. The z-score in assay [13] is 1.38 (inactive); in [15] it was -0.254 (inactive); in assay [16], -0.372 (inactive); in assay [17], 0.553 (inactive); in assay [18], 0.862 (inactive); in [19] it was 1.06. The composite z-score in assay [14] was 0.65 (inactive); in [20] it was 0.0512.
On to `COC(=O)c1c(CC[C@@H](CO)NC(=O)N[C@@H](Cc2ccccc2)Cn2cc(-c3cncn3C)nn2)oc(C(C)=O)c1C(=O)OC`, for which the z-score was -0.184 in assay [1]; 1.15 in assay [2]; -0.382 in assay [3]; 0.732 in [4]; -1.81 in assay [5]; -0.321 in [6]. Also, the z-score in assay [7] is 0.724 (inactive); in [8], -0.442; in [9] it was -0.322; in assay [10], -0.208 (inactive); in assay [11], -0.649; in assay [12], -0.615 (inactive). Moreover, the z-score in assay [13] is 0.448 (inactive); in assay [15] it was -1.25 (inactive); in assay [16] it was -0.688 (inactive); in [17], 0.681 (inactive); in assay [18] it was 0.438 (inactive); in assay [19], -0.332. For the same molecule, the composite z-score was -2.95 (inactive) in [14] and 0.14 in assay [20].
As for `COC(=O)[C@@]1(Cc2ccccc2)[C@H]2c3cc(C(=O)N4CCCC4)n(Cc4ccc(C(F)(F)F)nc4)c3C[C@H]2CN1C(=O)c1ccccc1`, the z-score in [1] is -0.567; in [2] it was 1.88; in assay [3], -0.499; in assay [4], -0.331; in [5] it was -1.59; in [6], 1.5. Also, the z-score in assay [7] was -0.657 (inactive); in [8], -0.561; in [9] it was -0.796; in assay [10] it was 0.263 (inactive); in assay [11], 0.0826; in assay [12], 1.18 (inactive). The z-score in [13] is -0.335 (inactive); in [15], -0.374 (inactive); in assay [16], 0.151 (inactive); in assay [17], 0.018 (inactive); in assay [18], -0.815 (inactive); in assay [19] it was -0.578. The composite z-score in assay [14] is -0.559 (inactive); in assay [20], 0.0558.
For the molecule `CN1C(=O)C2C(C1=O)C1C=C(c3ccc(CO)cc3)C2C(c2cccs2)N1C` (stereo not given), the z-score is -0.0148 in [1]; 0.338 in assay [2]; 0.186 in [3]; -0.88 in [4]; -0.996 in [5]; 0.398 in assay [6]. For the same molecule, the z-score in assay [7] was -0.42 (inactive); in assay [8] it was -0.492; in [9], 0.172; in [10], -0.173 (inactive); in assay [11] it was -0.584; in assay [12], -1.59 (inactive). Besides, the z-score in assay [13] is -0.446 (inactive); in assay [15] it was -2.71 (inactive); in assay [16] it was -0.0654 (inactive); in assay [17], 0.596 (inactive); in assay [18], 0.346 (inactive); in assay [19], 0.343. The figures for the composite z-score in [14] and in assay [20] were -1.46 (inactive) and -0.444, respectively.
`O=C(NCC(F)(F)F)[C@@H]1c2ccccc2C(=O)N(CC23CC4CC(CC(C4)C2)C3)[C@H]1c1ccc(CO)cc1`: the z-score in assay [1] is 1.5; in assay [2], 1.27; in assay [3], 2.14; in [4] it was -0.347; in [5], 0.777; in [6], 1.08. Also, the z-score was -0.154 (inactive) in [7]; 0.417 in assay [8]; -0.457 in [9]; 0.637 (inactive) in assay [10]; 0.26 in assay [11]; -2.11 (inactive) in assay [12]. Moreover, the z-score in assay [13] is -1.04 (inactive); in assay [15], 1.43 (inactive); in assay [16], -2.97 (inactive); in assay [17] it was 1.05 (inactive); in assay [18] it was 0.823 (inactive); in assay [19], 0.582. The composite z-score is -2.32 (inactive) in [14] and 0.341 in assay [20].
Regarding `CN(C)CCCC[C@@H]1NC(=O)[C@@H]2C[C@H](C(=O)NCc3ccc(F)cc3)[C@H](c3ccc(O)cc3)N2C1=O`, the z-score was -0.467 in [1]; -0.904 in assay [2]; 0.263 in assay [3]; 0.135 in [4]; -0.0865 in assay [5]; 0.393 in assay [6]. Further, the z-score was -0.0839 (inactive) in assay [7]; -0.963 in assay [8]; -0.187 in [9]; -0.454 (inactive) in [10]; -0.188 in assay [11]; 0.444 (inactive) in [12]. In addition, the z-score in assay [13] was -0.0976 (inactive); in assay [15], 0.559 (inactive); in [16], -0.605 (inactive); in assay [17], 0.012 (inactive); in [18], 0.0344 (inactive); in assay [19], -0.0587. Besides, the composite z-score in [14] is -1.14 (inactive); in [20], -0.0448.
Regarding `C=C(C(=O)CC[C@@H](OC(C)=O)c1cccc(OCCO)c1)C(C)C`, the z-score in [1] is -0.351; in assay [2] it was 0.0938; in assay [3], -0.351; in [4], -1.54; in assay [5], -0.0608; in [6] it was -1.55. The z-score in assay [7] was 0.216 (inactive); in assay [8], 0.592; in assay [9], 0.484; in [10], -0.326 (inactive); in assay [11] it was -1.1; in [12], -1.03 (inactive). The z-score is -0.353 (inactive) in assay [13]; 0.26 (inactive) in assay [15]; 1.11 (inactive) in [16]; -1.29 (inactive) in assay [17]; -1.06 (inactive) in assay [18]; 0.173 in assay [19]. The composite z-score in assay [14] is -0.842 (inactive); in [20] it was 0.686.
